From PubChem BioAssay (NCI)
The panel holds about 79,000 compounds, 15% with a hit somewhere; the sample as a whole holds those more often. Rule as the data show it: active = growth inhibition above about 70%; inactive = the rest.

Key:
[1] = NCI Yeast Anticancer Drug Screen. Data for the rad50 strain (AID 155);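 also: 0% = growth of vehicle-only cultures of the same strain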; conditions: S. cerevisiae rad50 strain growth inhibition; at 50.0 µM; stronger effect = higher value
In short: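 Readout: growth inhibition relative to vehicle-treated cultures. Compound exposure was carried out in a genetically defined yeast strain deficient in DNA damage repair.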

[2] = NCI Yeast Anticancer Drug Screen. Data for the mec2-1 strain (AID 157); conditions: S. cerevisiae mec2-1 strain, at 50.0 µM, stronger effect = higher value
In short: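 Vehicle-treated cultures served as reference for growth inhibition of compound-exposed mec2-1 yeast.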

[3] = NCI Yeast Anticancer Drug Screen. Data for the sgs1 mgt1 strain (AID 161);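 also: 0% = growth of cultures given vehicle only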; conditions: S. cerevisiae sgs1 mgt1 strain, at 50.0 µM, stronger effect = higher value
In short: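 Inhibition of yeast growth, normalised to vehicle-treated controls, is reported for a strain bearing genetic alterations in DNA damage repair.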

[4] = NCI Yeast Anticancer Drug Screen. Data for the cln2 rad14 strain (AID 165);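 also: 0% = growth equal to vehicle treated cultures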; conditions: S. cerevisiae cln2 rad14 strain, at 50.0 µM, stronger effect = higher value
In short: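 Each compound was tested on cln2 rad14 yeast. Inhibition of growth was calculated against vehicle-exposed controls.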

[5] = NCI Yeast Anticancer Drug Screen. Data for the bub3 strain (AID 167); conditions: S. cerevisiae bub3 mutant strain, at 50.0 µM, stronger effect = higher value
In short: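 Readout: yeast growth inhibition, expressed relative to vehicle-only wells. The test organism is a mutant strain from a panel with lesions in DNA repair or checkpoint genes.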

[6] = NCI Yeast Anticancer Drug Screen. Data for the mlh1 rad18 strain (AID 175); conditions: S. cerevisiae mlh1 rad18 strain growth inhibition; at 50.0 µM; stronger effect = higher value
In short: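 Vehicle-treated cultures served as the reference for growth inhibition in a yeast strain carrying DNA damage repair alterations exposed to each compound.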

Measured: growth inhibition

COc1cccc(-c2cc(=O)c3cccnc3[nH]2)c1
inactive: [1] -49.4% | [2] 3.25% | [3] 28.8% | [4] 7.45% | [5] 26.6% | [6] 13.9%

COc1ccccc1NC(=O)/C(=C\n1c(=S)[nH]c2ccc([N+](=O)[O-])cc21)C(C)=O
inactive: [1] -9.7% | [2] -10.4% | [3] 2.55% | [4] -6.25% | [5] 4.95% | [6] -4.15%

NC(C(=O)O)C(F)(F)C(=O)O (stereo not given)
inactive: [1] 2.45% | [2] -18.7% | [3] -2.7% | [4] -33.1% | [5] -7.3% | [6] -1.15%

C=CCC1(C(=O)OC)CCC/C(=N\O)C1 (stereo not given)
inactive: [1] 7.5% | [2] -17.8% | [3] -19.4% | [4] 4.1% | [5] -26.9% | [6] -3.45%

CC[O-].Cc1ccc2cccc([O-])c2n1.Cc1ccc2cccc([O-])c2n1.Cc1ccc2cccc([O-])c2n1.[Ti+4]
inactive: [1] -18.1% | [2] -5.75% | [3] -1.5% | [4] 20% | [5] -1.25% | [6] 4.3%

Cn1c(=O)c2[nH]c(SCC(=O)O)nc2n(C)c1=O
inactive: [1] 7.45% | [2] 0.95% | [3] 3.35% | [4] -21.4% | [5] 7.6% | [6] -3.65%

COC(=O)c1cc(C(=O)OC)c(C(=O)OC)cc1C(=O)OC
inactive: [1] -1.35% | [2] -1.25% | [3] 15.8% | [4] -37.8% | [5] 4.2% | [6] 22.1%

CC(CN(C)C)/C(=N\Nc1ccccc1)c1ccccc1 (stereo not given)
inactive: [1] 16.5% | [2] 10% | [3] 29.2% | [4] 1.1% | [5] -7.85% | [6] 35.4%

Cn1c2ccccc2c2nnc(N/N=C/c3cccs3)nc21
inactive: [1] -15.6% | [2] -9.2% | [3] -9.6% | [4] -32.2% | [5] -10.6% | [6] 10.7%

CNc1ncnc2c1cnn2-c1ccc(Cl)cc1
inactive: [1] -15.8% | [2] -6.85% | [3] -6.75% | [4] -37.4% | [5] 0.3% | [6] 4.25%

Cc1ccc(S(=O)(=O)C(C#N)(Cc2c[nH]c3ccccc23)Cc2c[nH]c3ccccc23)cc1
inactive: [1] 4.85% | [2] 9.25% | [3] -5.25% | [4] -16.2% | [5] 11.8% | [6] 6.5%

COC(=O)c1cc(/C=C/C(=O)Cc2ccccc2)cn1S(=O)(=O)c1ccccc1
inactive: [1] -6.3% | [2] -9.6% | [3] -13.5% | [4] -23.9% | [5] 1.5% | [6] 1.9%

O=C(O)c1[nH]c(=O)[nH]c(=O)c1Br
inactive: [1] -4.3% | [2] -22.9% | [3] -9.75% | [4] -40.5% | [5] -15.7% | [6] -17.6%

O=C1C=C(N2CCCC2)CC1
inactive: [1] 18.2% | [2] 3.1% | [3] -0.2% | [4] -43% | [5] -17.1% | [6] 6.25%

Nc1nc2c(ncn2C2OC(CO)C3OP(=O)(O)OC32)c(=O)[nH]1 (stereo not given)
inactive: [1] -8.5% | [2] -5.1% | [3] -19.4% | [4] -29.4% | [5] 0.2% | [6] -15.8%

CCC(O)C(O)(c1ccccc1)c1ccccc1 (stereo not given)
inactive: [1] 4.05% | [2] 8% | [3] -8.8% | [4] -2.75% | [5] -1.2% | [6] -6.7%

CCN1C(=O)CC(SCCSC2CC(=O)N(CC)C2=O)C1=O (stereo not given)
inactive: [1] 16.7% | [2] -7.7% | [3] 6.25% | [4] -6.55% | [5] 13.7% | [6] -2.45%

CCCCCCCCCCCCCCCCCCNC(=O)Nc1cc(C(C)C)ccc1C
inactive: [1] -13.3% | [2] -22.1% | [3] -14.8% | [4] -47.1% | [5] -2.7% | [6] -30.6%

COc1ccccc1/C=C(\S)C(=O)O
inactive: [1] -18.9% | [2] -6.9% | [3] -19.3% | [4] -43.5% | [5] -12.7% | [6] 8.45%

CN(C(=O)C12C3C4C1C1C2C3C41C(N)=O)C(C)(C)C (stereo not given)
inactive: [1] 9.6% | [2] 7.8% | [3] 4.35% | [4] 25.1% | [5] 18.5% | [6] -6.3%
